The campaign covered roughly 38,000 compounds. About 1,200 (3.2%) showed an effect of 50% or more. The median lay at about -58%. What follows is part of a selection rich in strong results, with near analogues and random picks from the rest.
Test system: Plasmodium falciparum
Experiment: Calibr Malaria Delayed Death Assay SOP
Assay type: functional, organism-based
Parameters: scale not given: in the data most compounds retested in dose-response had high values
Conditions: concentration 4.99e-06 (unit not given; other assays of the set use mol/L)

Row | SMILES | Percent Effect [%]
1 | c1csc(CN(Cc2ccsc2)CC2CCCO2)n1 (stereo not given) | -152.6
2 | Cc1ccccc1-n1cc(CNc2ncnc3c2CCNCC3)cn1 | 25.52
3 | Cc1ccc(-c2cc(C(F)(F)F)nc(N3CCOCC3)n2)s1 | -16.11
4 | COCCN1CCCCC12CC(=O)N(c1cccc(C#N)c1)C2.O=C(O)C(F)(F)F (stereo not given) | -143.4
5 | O=C(CCc1cccnc1)N1CCC2(CCN(CC3CCCC3)C2)C1.O=C(O)C(F)(F)F.O=C(O)C(F)(F)F (stereo not given) | 15.87
6 | Cc1cccc(C(C)(C)CNC(=O)CN(C)S(=O)(=O)c2cccnc2)c1 | -59.91
7 | Cc1nc(CCC(=O)NCC(N)=O)cc(C2CCNCC2)n1 | -86.52
8 | CN(CCCC1CCCO1)C(=O)c1cccc(C#N)c1 (stereo not given) | -170.6
9 | NC1CCCCN(Cc2cc(C3CCCCC3)no2)C1 (stereo not given) | 62.41
10 | O=C(O)C(F)(F)F.O=C(O)C(F)(F)F.c1ccc(CN2CCC3(CC2)CCN(c2ccccn2)C3)nc1 | -1.583
11 | Cc1ccc(CS(=O)(=O)NCc2ccco2)cc1 | -37.35
12 | COc1ccc(C[C@H]2CN(c3nnc(C)s3)CC[C@@H]2OC)cc1.O=C(O)C(F)(F)F | -18.37
13 | Cc1nc2c(c(NC(C)c3nnn[nH]3)n1)Cc1ccccc1OC2 (stereo not given) | -22.04
14 | COc1ccc(CN2C[C@@H]3COC[C@H](N4CCN(C)CC4)[C@@H]3C2)cc1.O=C(O)C(F)(F)F.O=C(O)C(F)(F)F.O=C(O)C(F)(F)F | 39.43
15 | COCCc1noc(CN2CC(Cc3ccccc3)CC2=O)n1 (stereo not given) | -62.6
16 | COCCN1CCc2nc(SCc3ccc(F)cc3)[nH]c(=O)c2C1 | -62.28
17 | Cc1cc(C[C@@H]2CCC[C@H]2NCc2ccccc2F)on1.O=C(O)CC(O)(CC(=O)O)C(=O)O | -9.902
18 | COc1ccc2[nH]cc(-c3ccnc(NC4CCCC4)n3)c2c1 | 56.79
19 | Fc1cccc(Cl)c1CNCCCOc1ccccn1 | 9.624
20 | Cc1ccc2c(c1)OCCCC2NC1CCN(C)CC1 (stereo not given) | 47.45
21 | Cc1cnc(C(NC(=O)NCc2nc(C3CC3)no2)C2CC2)s1 (stereo not given) | -34.97
22 | CN(Cc1ccc(N(C)C)cc1)C(=O)NCc1nnc2n1CCC2 | -107.1
23 | CC(C)[C@@H](N)C(=O)NCc1cccnc1N1CCc2ccccc2C1 | 28.21
24 | CCCc1nc2c(c(C)c(C)n2CCN(C)C)c(N)c1CC | 89.53
25 | O=C(O)C(F)(F)F.O=C(O)C(F)(F)F.O=C(O)C(F)(F)F.c1cncc(CN2CCC3(COCCN(C4CCOCC4)C3)C2)c1 (stereo not given) | -45.9
26 | COc1ccc(F)cc1C(C)NC(=O)Cn1ccc(=O)n(C)c1=O (stereo not given) | -164.7
27 | CCn1cc(C2=CCN(CCCOc3ccccc3)CC2)cn1 | 81.92

Row | SMILES | Percent Effect [%]
28 | CC(C)C(=O)N1CCN(Cc2csc(-c3ncccn3)n2)CC1 | -79.45
29 | CCCN(C(=O)c1cccnc1)c1nc2c(s1)CCc1c-2cnn1C | 81.54
30 | O=C(O)C(F)(F)F.c1cnc(NC2COC3(CCN(Cc4ccoc4)CC3)C2)nc1 (stereo not given) | -27.43
31 | Cn1nc(CO)c2c1CCN(c1ncnc3c1CCNC3)C2 | -81.19
32 | COc1cccc(C2(C(=O)NC3CCc4nccn4C3)CCCC2)c1 (stereo not given) | 52
33 | Cc1noc2nc(C3CC3)c(Cl)c(C(=O)O)c12 | -135.9
34 | CCc1nc(CN2CCCN(Cc3noc(C4CC4)n3)CC2)cs1 | -72.76
35 | CNCCCNC1CCN(c2ccc(-n3ccnc3)cc2)CC1 | 32.68
36 | Nc1nc(CC(=O)N2CCCC(CCc3cccc(F)c3)C2)cc(=O)[nH]1 (stereo not given) | -43.06
37 | Cc1sc2nc(C(F)(F)F)nc(N3CCN(C)CC3)c2c1C | 10.88
38 | CCN1CCCN(S(=O)(=O)c2cnc3onc(C)c3c2)CC1 | -44.36
39 | O=C(COCC(=O)N(c1ccccc1)c1ccccc1)N1CCOCC1 | -115.4
40 | COc1ccc(C(=O)Nc2ccc3ncn(C(C)C)c(=O)c3c2)cc1 | 33.29
41 | CC(=O)c1cc2c(=O)[nH]c(=O)n(C)c2nc1C | -16.7
42 | O=C(O)C(F)(F)F.O[C@@H]1CCN(CC2CC2)[C@H]1Cc1ccccc1 | 63.26
43 | COc1ccccc1C(C)NC(=O)NCCC(=O)NC1CCCCC1 (stereo not given) | -102.7
44 | CC(C)(C)OC(=O)N1CCCc2ccc(NCc3ncc[nH]3)cc21 | 26.46
45 | Cc1cccc(NC(=O)c2ccc(-n3cncn3)nn2)n1 | -82.38
46 | CN1CCN(Cc2ccccc2Oc2nccc3occc23)CC1 | 77.3
47 | O=C(CCc1ccsc1)NCC1CCN(Cc2cccs2)CC1 | 58
48 | Cc1ccc(SC2CCCC2)c(C(=O)NCc2n[nH]c(=O)[nH]2)c1 | -25.99
49 | OCC1(O)CCCN(Cc2ccccc2OCCc2ccccc2)CC1 (stereo not given) | 64.9
50 | NC(=O)C(NC1CCN(CC2CCCCC2)CC1)c1ccccc1 (stereo not given) | -76.74
51 | Cc1nnsc1C(=O)NCc1cccnc1N1CCc2ccccc2C1 | -86.78
52 | Cc1nc(O)cc(CN2CC=C(c3cnn(C(C)(C)C)c3)CC2)n1 | -65.29
53 | Clc1cc(CN2CCCC(Cn3cncn3)C2)c2ncccc2c1 (stereo not given) | 36.9
54 | COc1ccc(OCC2CCCN(c3nc(CO)cs3)C2)cc1 (stereo not given) | -52

Row | SMILES | Percent Effect [%]
55 | CC(C)(C)OC(=O)N1CCCc2ccc(NCc3ccon3)cc21 | -36.28
56 | COCCCN(C)c1nc(-c2ccncc2)nc2c1CCN(C(C)=O)C2 | -86.15
57 | COCCCNC(=O)c1c[nH]c2ccc(OC)cc12 | -47.08
58 | CC(C)C(=O)N1CCc2c(CN(C)Cc3ccco3)cncc2C1.Cl.Cl | -39.92
59 | Cc1ccc(CN2CCC3(CCN(S(=O)(=O)c4ccccc4)C3)C2)o1 (stereo not given) | 79.54
60 | Cn1ncc2c1CN(Cc1ccccc1F)CC2COCC1CC1.O=C(O)C(F)(F)F.O=C(O)C(F)(F)F (stereo not given) | -47.59
61 | Cc1cccc(CNCC2COC3(CCCC3)O2)c1C (stereo not given) | -41.87
62 | CCNC(=O)C1CCN(c2cc(-c3ccccc3)nc3ccnn23)C1 (stereo not given) | -30.81
63 | COc1cccc(CNCc2c(C)nc3sc(C)cn23)c1OC | 20.21
64 | CCc1cnc(C)nc1NCCN1CCOCC1 | -14.69
65 | Cc1cnn(CC2CCCCN2C(=O)c2cccc(C(N)=O)c2)c1 (stereo not given) | -136.1
66 | COc1ccc(C(C(=O)O)N(C)CCN2CCOCC2)c(C)c1 (stereo not given) | -92.34
67 | Cc1noc(C(C)C)c1C(=O)N1CCOCC1CC(=O)c1ccco1 (stereo not given) | -42.91
68 | Cn1cc(N2CCCC(NCc3cccc4c3OCCCO4)C2)cn1 (stereo not given) | -37.41
69 | Cc1cc(C)c(CNCC(O)c2ccc(F)c(F)c2)c(C)c1.Cl (stereo not given) | 92.75
70 | CN(CC1CCCN1C)c1nccc(C2CCCC2)n1 (stereo not given) | 7.396
71 | O=C1CC2(CCN(CC3CC3)CC2)CN1Cc1cc(F)cc(F)c1 | 9.433
72 | CC(C)[C@H](NC(=O)NC1CCS(=O)(=O)C1)C(=O)NCc1ccccc1 (stereo not given in full) | -124.5
73 | COC[C@]1(O)CCN(Cc2c[nH]c(CC3CCCC3)n2)CC1(C)C | 15.86
74 | CC(C(=O)NCc1cn2cc(Br)ccc2n1)S(C)(=O)=O (stereo not given) | -87.47
75 | COCCN1CCc2ncnc(OC(C)C)c2CC1.O=C(O)C(F)(F)F | -76.73
76 | COCCN(C)C[C@@H]1CN(C(=O)c2ccc(O)c(C)c2)C[C@@H]1CO | -85.42
77 | CCN(CC)Cc1ccc(C(=O)NC2CCc3cc(Cl)ccc32)o1 (stereo not given) | 54.73
78 | CCn1cc(CNC2CCN(c3cccc(Cl)c3)C2)cn1 (stereo not given) | 17.81
79 | CN(C)CC(=O)N1CCc2sc(C(=O)NCC3CC3)cc21.O=C(O)C(F)(F)F | -49.99
80 | O=C(NCCNc1cccnc1)C(c1cccnc1)N1CCCC1 (stereo not given) | -14.56
81 | O=C(CNc1cc(-n2cnnn2)ccc1F)NCc1ccccc1 | -22.04

Row | SMILES | Percent Effect [%]
82 | CCSc1nnc(CCNC(=O)OC(C)(C)C)o1 | -74.82
83 | O=C(NC1CC1)N1CCc2ncc(CN3CCOCC3)n2CC1.O=C(O)C(F)(F)F | -16.42
84 | CS(=O)(=O)c1ccc(NC(=O)NC2(c3cccc(F)c3)CC2)cc1 | -42.46
85 | N#CC1CCCN(c2nc(-c3ccccc3)nc3c2CCNCC3)C1 (stereo not given) | 79.11
86 | Cc1noc(C)c1CN1CCCC(CN(C(=O)OC(C)(C)C)C(C)C)C1 (stereo not given) | 52.41
87 | Cc1oc(-c2nc(C#N)c(NC(C)C)o2)cc1S(=O)(=O)N1CCCC1 | -121.8
88 | CC(C)OCc1noc(C2CCOC2)n1 (stereo not given) | -54.08
89 | CC(C(=O)Nc1cc(F)ccc1F)N1CCN(Cc2ncc[nH]2)CC1 (stereo not given) | -135.8
90 | O=C1CN(C(=O)c2cccc(C(F)(F)F)c2)CC(O)CN1CC1CC1 (stereo not given) | -23.92
91 | O=S1(=O)CCC(CNS(=O)(=O)N2CCc3ccccc3C2)C1 (stereo not given) | -112.5
92 | CCOc1ncccc1C(=O)N1CCCC1Cn1cc(C)cn1 (stereo not given) | -83.81
93 | O=C(CCc1ccccn1)N1CCCC(N2CCNC2=O)C1 (stereo not given) | -153
94 | Cc1ocnc1C(=O)N1CC[C@@H](O)[C@@H](O)[C@H](N2CCC(F)(F)CC2)C1 | -140.1
95 | Cc1c(CN2C[C@H](O)[C@@H](N3CCOCC3)C2)[nH]c2ccc(F)cc12 | -95.14
96 | Cc1nn(C)c2nc(N3CCNC(=O)C3Cc3ccccc3)sc12 (stereo not given) | -89.32
97 | Cc1nn(C)c(N2CCCN(C)CC2)c1CNC(=O)CC(C)(C)C | -44.23
98 | O=C(C(CNCc1cccc(O)c1)c1ccccc1)N1CCOCC1 (stereo not given) | -54.71
99 | Cc1cnn(C2CN(CC(O)c3ccccc3)C2)c1 (stereo not given) | 40.53
100 | Cc1n[nH]cc1CNCC1(c2ccccc2Cl)CCOCC1 | 55.9
101 | O=C(NCc1ccccc1-n1cccn1)N1CCN2CCCCC2C1 (stereo not given) | -71.32
102 | COCC1CCN(S(=O)(=O)NCC2COc3ccccc3C2)CC1 (stereo not given) | -101
103 | COc1ccccc1C(=O)N1CCCC1c1ncc2c(n1)CCNC2.Cl (stereo not given) | -133.7
104 | Cc1ccc(C)c(S(=O)(=O)NC(=O)c2cccc3c2OCCO3)c1 | -117.7
105 | COc1ccc(C(C)CCNC2CCN(c3ccccn3)CC2)cc1 (stereo not given) | 67.25

Source: ChEMBL document CHEMBL3988442, “University of Dundee, Small-Polar-MMV Screening Library” (2021)
